Screen size: about 48,000 compounds; about 13,000 (27%) showed an effect of 50% or more. This is one part of the list.

For the experiment, the system named is Wolbachia pipientis. Briefly: Anti-Wolbachia Cell-Based Screen. It is filed as functional. Set-up: scale not given: in the data most compounds retested in dose-response had high values. To be noted: 5 µM.
With `Cc1csc(C(C#N)C(=O)NCc2ccccc2)n1` (stereo not given), the “Percent Effect” value came out at 0.1394%. In the case of `O=C(CCn1cncn1)NC1(c2cccc(Br)c2)CCC1` it was 14.53%; in that of `COc1ccnc(N2CCN(C(=O)Cc3csc(C)n3)CC2)n1`, 124.6%; in that of `CC(C)(C)CC(=O)NS(=O)(=O)c1ccc(C#N)cc1C(F)(F)F`, 82.77%.

`Cc1nnc(NC(=O)CN(C)C2CCCN(c3cccnn3)C2)s1` (stereo not given): the “Percent Effect” value worked out at 131.3%. With `Cc1ccc(OC2(C(=O)O)CCN(C(=O)c3ccsc3)CC2)cn1` the figure was -3.963%; with `CC(C)n1nc(Cn2cccn2)c2c1CN(CC1CCOC1)C2.O=C(O)C(F)(F)F` (stereo not given), -1.747%. Consider `Cc1nnc(N2C[C@H](OCc3cccnc3)[C@H]3OCCC[C@H]32)s1.O=C(O)C(F)(F)F.O=C(O)C(F)(F)F`, for which the “Percent Effect” value is -2.334%. With `CCN(Cc1nonc1C)C(=O)c1cnccn1`, the “Percent Effect” value amounted to -6.24%. On to `O=C(O)C(F)(F)F.O=C(O)C(F)(F)F.O=C(O)C(F)(F)F.c1cncc(C[C@H]2[C@H](N3CCOCC3)CCN2Cc2nccs2)c1`, for which the “Percent Effect” value is reported as 6.166%. Take `Cc1nnc(CN(C)CC2(O)CCCN(CCC3CCCCC3)C2=O)o1` (stereo not given): the “Percent Effect” value is -32.48%. In the case of `CCOc1cccc(CNC2CCCN(Cc3noc(C)n3)C2)c1` (stereo not given) it was 100.5%.

Consider `CC(C)Cc1cc(-c2cc(-c3ccc[nH]3)nc(N)c2C#N)n[nH]1`, for which the “Percent Effect” value was found to be 126.8%. For `O=C(Cc1cccnc1)NC1COc2ccccc2C1=O` (stereo not given), the “Percent Effect” value is given as -10.11%. `CCc1cnc(C)nc1NCc1nc(COC)no1`: the “Percent Effect” value was found to be 13.28%.

As to `c1cnnc(NCC2CN(CCn3cncn3)CCO2)c1` (stereo not given), the “Percent Effect” value is recorded as -18.76%. Consider `CCOCC1CN(C(=O)c2cccc(C)n2)Cc2cnn(C)c21` (stereo not given), for which the “Percent Effect” value came out at 129.5%. With `CC(NC(=O)NCc1cccc(CN2CCCC2)c1)c1nccs1` (stereo not given) the figure was -2.261%. Take `Cc1nc(CNC(=O)NCc2cccnc2N(C)C)cs1`: the “Percent Effect” value stood at 95.24%. For `c1csc(CN2CCCN(c3ccc(Cn4ccnc4)cn3)CC2)c1`, the “Percent Effect” value worked out at 106.4%. With `CC(C)c1cnc(CN(C)C2CCN(CCc3ccccn3)C2)o1` (stereo not given) the figure was -3.925%. Turning to `O=C(O)[C@@H]1CN(Cc2c[nH]c(CC3CCCC3)n2)C[C@H]1c1ccccn1`, the “Percent Effect” value is listed as -9.177%. Consider `O=C(Cn1nnc(-c2ccc(F)cc2)n1)N1CCOCC(O)C1` (stereo not given), for which the “Percent Effect” value came out at -9.782%.

As for `CCc1ncnc2c1CCN(C(=O)N1CCCC1)CC2`, the “Percent Effect” value was 16.14%. Take `CC(C)c1cc(CNC(=O)Nc2cc(F)cc(N3CCCC3)c2)on1`: the “Percent Effect” value was -22.89%. As to `CC(C)=CCN1C[C@H]2CC[C@@H]1CN(C(=O)Cn1c(C)cc(C)nc1=O)C2`, the “Percent Effect” value is recorded as -7.163%. With `CN(CC1(O)CCCN(Cc2cccc(F)c2F)C1=O)C1CCCCC1` (stereo not given) the figure was 6.301%.

Turning to `CCn1nnc2c1C(COC)CN(Cc1ccco1)C2` (stereo not given), the “Percent Effect” value was found to be 114.9%. With `O=C(NC1CC1)N1CCc2ccc(=O)n(Cc3cccnc3)c2CC1.O=C(O)C(F)(F)F` the figure was -14.38%; with `CC(=O)NCC(=O)N1CCn2cc(CN(C)Cc3ccco3)nc2C1.O=C(O)C(F)(F)F`, -4.865%. With `CN(C)CCNC(=O)c1cnc2c(c1)nc(-c1ccccc1Cl)n2C` the figure was -9.554%.

With `COc1ccc(CN2CCN(c3ncc(Cl)cn3)CC2)cc1`, the “Percent Effect” value was -2.887%.

In the case of `Cc1cnn(C2CCCN(C(=O)c3cccc(Cn4ccnc4)c3)C2)c1` (stereo not given), the “Percent Effect” value is listed as 6.448%. With `Cc1cc2cccc(C(=O)N3CCOC4(CNCCOC4)C3)c2o1` (stereo not given) the figure was -17.55%; with `Cc1cc(C)n(Cc2ccc(C(=O)NCCN3CCOCC3)cc2)n1`, 0.4084%; with `Cc1cc(-c2cnn(CCNC(=O)c3cnn(C)c3)c2C2CC2)on1`, 133.8%. For `CN(CC1CC1)C(=O)Cc1csc(-c2ncccn2)n1`, the “Percent Effect” value is on record as -2.04%. In the case of `COc1ccc(NC(=O)N2CCCC(CO)C2)c(C)c1` (stereo not given) it was -14.28%; in that of `Cn1c(=O)oc2ccc(Nc3ncc(C#N)cc3Cl)cc21`, -1.266%. Consider `CCOCc1nn(C)c2c1CN(Cc1cccs1)CC2.O=C(O)C(F)(F)F`, for which the “Percent Effect” value worked out at 87.87%. Consider `O=C(Nc1cnn(-c2ccccc2Cl)c1)N[C@@H]1C=C[C@H](CO)C1`, for which the “Percent Effect” value was -14.17%. With `Cc1cc2n(n1)CC(CNCc1ccc(OCC3CC3)nc1)CN2` (stereo not given) the figure was 93.19%. `Cc1nn(C)c(Cl)c1C1CCCN1C(=O)c1cnccn1` (stereo not given): the “Percent Effect” value came to 91.27%. In the case of `CCN(C)c1ncnc2c1CCN(C(=O)N(C)C)CC2.O=C(O)C(F)(F)F`, the “Percent Effect” value was -3.614%. In the case of `CCCN1CCc2nc(SCc3c(C)cc(C)cc3C)[nH]c(=O)c2C1` it was 4.96%; in that of `COCCn1cc(C(=O)N2CCCC2c2cc(C)on2)c2ccccc21` (stereo not given), -11.13%; in that of `COc1ccc(-c2nnc(CNCCn3cc(C)cn3)o2)cc1`, 93.96%. For `CN(C)c1ccc(C(CNS(=O)(=O)c2cccs2)N2CCCC2)cc1` (stereo not given), the “Percent Effect” value was found to be 108.3%.

Consider `CN(CCN1CCCC1=O)S(=O)(=O)CC1CCCC1`, for which the “Percent Effect” value was -3.28%. Turning to `CC(C)n1cnnc1CN1C(=O)CCc2ccccc21`, the “Percent Effect” value is listed as -28.4%. With `O=C(Nc1cc(Cl)ccc1Cl)NC1CCN(C2CCOC2)CC1` (stereo not given) the figure was -16.63%; with `CCn1cc(NC(=O)C2CCN(CCOC(C)C)CC2)cn1`, -5.388%; with `Cn1ccnc1CNC(=O)Nc1ccc(OC2CCC2)c(F)c1`, 1.11%.

For the compound `O=C(NCc1cn2cccnc2n1)C1CC(=O)N(Cc2ccccn2)C1` (stereo not given), the “Percent Effect” value is recorded as -14.07%. On to `O[C@@H]1CN(c2nc3ccccc3s2)CC[C@H]1c1ccc2c(c1)OCO2`, for which the “Percent Effect” value stood at 110.1%. With `O=C(c1cnccn1)N1CCN(Cc2cccnc2)c2ncccc2C1`, the “Percent Effect” value came to 97.13%. Consider `COc1ccc(C)cc1-c1csc(Cn2ccc(=O)[nH]c2=O)n1`, for which the “Percent Effect” value was -13.88%. In the case of `Cc1cc(C)n(C2CN(CC(=O)N3CCOCC3)C2)n1`, the “Percent Effect” value is reported as -1.985%. In the case of `Cc1c(C(C)NC(=O)Nc2ccc(F)cc2F)cnn1C` (stereo not given), the “Percent Effect” value is on record as -7.694%.

With `O=C(NCc1cccnc1)C1CC(=O)N(CC2CC2)C1` (stereo not given), the “Percent Effect” value amounted to 7.078%. `O=c1c2cccc(Cl)c2ncn1C1CCNC1` (stereo not given): the “Percent Effect” value is on record as 5.785%.

Take `CS(=O)(=O)N1C[C@@H]2OCC(=O)N(CC3CC3)[C@@H]2C1`: the “Percent Effect” value is listed as -6.528%.

Regarding `O=C1NCc2ccccc2CC12CCCN(Cc1ccsc1)C2` (stereo not given), the “Percent Effect” value was determined as 112.5%. As for `N#CC(Sc1nnnn1C1CCOCC1)C1CCCCC1` (stereo not given), the “Percent Effect” value was determined as 11.61%. Regarding `Cc1nn(C)c(Cl)c1C1CCCN1Cc1nc(-c2ccco2)no1` (stereo not given), the “Percent Effect” value is on record as 77.16%. As for `CC(=O)N1CCCc2ccc(S(=O)(=O)N3CCCCC3C)cc21` (stereo not given), the “Percent Effect” value was -24.19%. Regarding `Cl.Oc1cc(C2CCNCC2)nc(-c2ccsc2)n1`, the “Percent Effect” value was 186.4%. For the compound `Cc1nn(C)c(Cl)c1C(=O)NCC(c1ccsc1)N(C)C` (stereo not given), the “Percent Effect” value was -1.114%. With `CC(C)NC(=O)NC[C@H]1OC[C@@H](NCc2ccccc2F)[C@@H]1O` the figure was -8.31%; with `OC(CNc1ccc(Cl)cn1)CN1CCOCC1` (stereo not given), -5.222%; with `Cc1nc(CNC(=O)c2oc3ccccc3c2CN(C)C)oc1C`, 12.17%.

Regarding `CCn1cc(NC(=O)c2cccc(OCC(F)(F)F)n2)cn1`, the “Percent Effect” value is 10.55%.

As for `NS(=O)(=O)N1CCc2ccc(NC(=O)Cc3ccccc3F)cc21`, the “Percent Effect” value was -18.89%. On to `CNC(=O)c1cc2c(nc1NCC(C)C)CCN(C)CC2.O=C(O)C(F)(F)F.O=C(O)C(F)(F)F`, for which the “Percent Effect” value is reported as -3.691%. With `Cc1nnc2n1CCN(Cc1csc(-c3ncccn3)n1)C2` the figure was 110.5%; with `CCCC(O)CN1CCC(=O)N(CCOC)Cc2ccccc21` (stereo not given), 121.9%. As to `NC(=O)N1CCCC(c2nc(-c3cccnn3)no2)C1` (stereo not given), the “Percent Effect” value is listed as -17.63%. In the case of `Cc1cccc(C(C(=O)NCc2csc(-c3ncccn3)n2)N(C)C)c1` (stereo not given) it was 2.9%; in that of `CN1CCC(O)(CNCc2ccc(F)c(C(F)(F)F)c2)CC1`, -14.25%; in that of `COCC(=O)N1CCN(CC2CC2)c2ncccc2C1`, 17.09%.

On to `c1cncc(COCC2CN(Cc3ccncc3)Cc3ccnn3C2)c1` (stereo not given), for which the “Percent Effect” value is reported as -8.453%.

On to `c1ccc(-n2ccc(CN3CCCCC3Cn3cncn3)n2)cc1` (stereo not given), for which the “Percent Effect” value is recorded as 140.8%. For the compound `Cn1cnc2c(-c3cccnc3)nc(C3CCN(S(C)(=O)=O)CC3)cc21`, the “Percent Effect” value is reported as -22.74%. For the compound `c1cnc2nc(N3CCCC3c3nnc4n3CCCCC4)ccc2n1` (stereo not given), the “Percent Effect” value is 123.3%. In the case of `FCCOc1cccc(NCc2c[nH]nc2-c2cccnc2)c1` it was -17.01%; in that of `Cc1cc(C)cc(C2(C(=O)NCC(C)CN3CCCC3=O)CC2)c1` (stereo not given), 2.33%; in that of `FC(F)(F)c1cc(C2CCNCC2)nc(-c2ccsc2)n1`, 147.1%.

With `CC(C)CN1C(=O)C2(CCN(Cc3ccc(F)cc3)C2)c2ccccc21` (stereo not given), the “Percent Effect” value was determined as 132%.

On to `O=C(CSc1ccc2c(c1)OCCO2)NS(=O)(=O)c1cccs1`, for which the “Percent Effect” value is given as 5.144%. In the case of `CC1N(CC2CC2)C(=O)COC12CCN(C(=O)c1cnccn1)CC2` (stereo not given), the “Percent Effect” value was found to be -1.759%. With `Cn1c(CC2CCS(=O)(=O)C2)nnc1SCCOc1cccc(Cl)c1` (stereo not given), the “Percent Effect” value is recorded as -0.5002%. As for `COc1ccccc1N1CCN(C(=O)CCCS(N)(=O)=O)C(C)C1` (stereo not given), the “Percent Effect” value came to -9.849%. In the case of `Cc1cccc(CNC(=O)C2CCC(=O)N(Cc3ccccc3F)C2)n1` (stereo not given) it was -24.63%; in that of `CN(C)C(=O)N1CCn2nc(CNC(=O)CCc3ccccn3)cc2C1`, 5.444%. For `CCOc1ccccc1N1CCN(CC2(O)CCCNC2)CC1` (stereo not given), the “Percent Effect” value is recorded as -13.46%. On to `COCCN1CCC(c2cncc(-c3ccccc3C)n2)CC1`, for which the “Percent Effect” value was found to be 100.9%. For the compound `COC(=O)c1cc(NCC(=O)NC(N)=O)cc(C(F)(F)F)c1`, the “Percent Effect” value is 4.503%. In the case of `CN(Cc1ccc([S+](C)[O-])cc1)c1ccc(C(F)(F)F)cn1` (stereo not given) it was -27.71%; in that of `COCC1CN(C(=O)Cc2ccccn2)Cc2c1cnn2CC1CC1.O=C(O)C(F)(F)F.O=C(O)C(F)(F)F` (stereo not given), -11.65%. As to `CN(Cc1ccsc1)C(=O)CN1CCCC(Cn2cncn2)C1` (stereo not given), the “Percent Effect” value turned out to be 109.8%.

The record behind these values is ChEMBL document CHEMBL3988442, “University of Dundee, Small-Polar-MMV Screening Library” (2021).
